Only some compounds are listed: those with a hit (about 11% of all), similar ones and a draw of the others.
FLuc inh = firefly luciferase inhibition | AID 411 | 72,000 tested, 2.2% active | purified firefly luciferase, luminescence, 8 min | Potency, µM (top dose mostly 57.1 µM), for inactives: at the highest dose activity change, negative = inhibition, actives largely listed as inhibitors; further: nearly all actives have a fitted effect of over 40% in size
Target sequence (P08659 whole entry, looked up): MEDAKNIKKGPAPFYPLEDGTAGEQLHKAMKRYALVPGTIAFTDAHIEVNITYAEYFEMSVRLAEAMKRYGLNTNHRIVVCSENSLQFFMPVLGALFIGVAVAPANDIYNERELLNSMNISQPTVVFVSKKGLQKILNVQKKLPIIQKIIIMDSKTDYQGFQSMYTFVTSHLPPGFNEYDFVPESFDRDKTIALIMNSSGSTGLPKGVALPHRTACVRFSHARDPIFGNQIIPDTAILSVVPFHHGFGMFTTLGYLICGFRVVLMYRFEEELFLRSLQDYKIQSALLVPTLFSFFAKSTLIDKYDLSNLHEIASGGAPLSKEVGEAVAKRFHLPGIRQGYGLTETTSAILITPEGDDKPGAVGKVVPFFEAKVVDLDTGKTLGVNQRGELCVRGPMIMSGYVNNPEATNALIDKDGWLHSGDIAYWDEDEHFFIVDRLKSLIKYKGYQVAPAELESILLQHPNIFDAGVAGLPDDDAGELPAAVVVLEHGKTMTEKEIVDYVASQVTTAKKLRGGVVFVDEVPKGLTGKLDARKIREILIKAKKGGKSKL
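Inhibition of light generation by firefly luciferase from ATP and luciferin was profiled with concentration-response curves per sample, ATP held at 10 uM within the enzyme's linear range. Plates were read by luminescence after an 8-minute ambient incubation.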
ALOX15 inhib = blocks human 15-lipoxygenase activity. AID 887. P16050. 74,000 tested, 1.4% active. Potency, µM (highest dose often 57.1 µM), for inactives: at the top dose activity change, negative = inhibition, actives largely listed as inhibitors. purified 15hLO-1, xylenol orange hydroperoxide absorbance; further: nearly all actives have a fitted effect of over 55% in size
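Purified human 15hLO-1 (40 nM final) in 25 mM Hepes pH 7.5, 0.01% Triton X-100 was preincubated with compound 15 min at room temperature, then reacted 6 min with 50 uM arachidonic acid; hydroperoxide detected by Fe-XO, 573/405 nm absorbance ratio.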
HADH2 inh = HADH2 (human) dehydrogenase inhibition; 73,000 tested, 3.4% active; Q99714; Potency, µM (titrated, usually from 57.1 µM), for inactives: at the top dose activity change, negative = inhibition, usual class: inhibitors; recombinant HADH2, NADH fluorescence, beta-hydroxybutyryl-CoA; further: nearly all actives have a fitted effect of over 60% in size
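NADH fluorescence (ex 360/em 450 nm) read every 30 s for 4 min; activity taken as last-minus-first time point difference. Enzyme 20 nM, NAD+ 1 mM, beta-hydroxybutyryl-CoA 90 uM, pH 9.0 Tris buffer.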
HSD17B inh = HSD17B dehydrogenase inhibition; AID 893; Potency, µM (doses to about 57.1 µM), for the others: at the top dose activity change, negative = inhibition, hits mostly inhibitors; 75,000 tested, 7.6% active; Q99714; recombinant HSD17B10, NADH fluorescence kinetic;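 further: the protocol describes HADH2 (HSD17B10) and not the HSD17B4 of the title; nearly all actives have a fitted effect of over 70% in size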
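Enzyme plus compound, 15 min room temperature; substrate mix added (NAD+ 1 mM, beta-hydroxybutyryl-CoA 90 uM final); plates read kinetically for NADH fluorescence. HADH2 was His-tagged, E. coli-derived, 20 nM.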
ERK AVP block = vasopressin-driven ERK pathway inhibition; HEK293-V1b, vasopressin-stimulated pERK AlphaScreen; Potency, µM (top dose mostly 57.5 µM), without a hit: top-dose activity, negative = inhibition, usual class: inhibitors; 72,000 tested, 0.99% active; AID 995; further: nearly all actives have a fitted effect of over 55% in size
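Overnight-seeded V1b-HEK293 cells in 1% FBS got compound, then vasopressin (25 nM final, 5 min, 37C), then lysis buffer. AlphaScreen detection of phospho-ERK; activity normalized to basal and full-stimulation controls.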
PK Bst = modulators of Bacillus stearothermophilus pyruvate kinase. purified pyruvate kinase, luminescence ATP production; ribose 5-phosphate activator present at AC10. Potency, µM. 51,000 tested, 1.2% active; in the data active means potency below about 11 µM; inconclusive means mostly about 12 µM to 25 µM;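 the screen sought inhibitors and activators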;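 further: scaled between full activation by ribose 5 phosphate and full inhibition by luteolin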
An asterisk follows results filed as active; [ ] = another dose, or the depositor's remark. Unless noted, the call rests on the fitted dose curve; in most records, active means well fitted curve in the direction sought with a large enough effect; inconclusive means small, poorly fitted or top-dose-only effect, or another doubt; inactive means no such curve, though single readings can be large; an effect the other way counts as inactive or inconclusive. Unless noted, on the % scale 0 is the no-effect control and ±100 the full control effect; potency means the concentration at half of the fitted maximal effect.

What do the screens show for `COC(=O)C1=C(C)N(Cc2ccccc2)[C@]23O[C@](C(=O)OC)(C(=O)N2C1c1ccccc1)C1C(=O)N(C)C(=O)C13` (stereo not given in full)?
ALOX15 inhib: -4%[11.4 µM]; HADH2 inh: -3%[11.4 µM]; HSD17B inh: 5%[11.4 µM]; ERK AVP block: -7%[11.5 µM]

How did CC(=O)Nc1ccccc1 do in these assays?
ALOX15 inhib: -23%; HADH2 inh: 32µM*; HSD17B inh: -3%; ERK AVP block: 19%

How did N#Cc1ccc(C23CC4CC(CC(C4)C2)C3)[nH]c1=O do in these assays?
FLuc inh: 1%; ALOX15 inhib: -6%; HADH2 inh: 27%; HSD17B inh: 25µM*; ERK AVP block: -10%; PK Bst: >57

Results for C[C@@H](C(=O)Cc1ccc2ccccc2c1)[C@@H]1C[C@@]1(C)[C@@H](NP(=O)(c1ccccc1)c1ccccc1)c1ccccc1 ?
HADH2 inh: 2%; HSD17B inh: 10%; ERK AVP block: -28%

What do the screens show for `Cc1cc(C)n2nc(SCc3ncc(-c4ccccc4)o3)nc2n1`?
FLuc inh: 1%; ALOX15 inhib: -12%; HADH2 inh: -2%; HSD17B inh: 3%; ERK AVP block: 13%; PK Bst: >57

What do the screens show for `COCC(=O)N1CCC[C@@]2(CCN(C(c3ccccc3)c3ccccc3)C2)C1`?
FLuc inh: -3%[11.4 µM]; ALOX15 inhib: -1%; HADH2 inh: 3%; HSD17B inh: 4%; ERK AVP block: 9%

How did Cc1cccc(NC(=O)CN2C(=O)COc3ccc(Cl)cc32)c1 do in these assays?
FLuc inh: -2%; ALOX15 inhib: 5µM*; HADH2 inh: 14%; HSD17B inh: inconclusive; ERK AVP block: 22%; PK Bst: >57

What do the screens show for `COc1cccc2sc(N(C)c3ccccc3)nc12`?
FLuc inh: 7.9µM*; ALOX15 inhib: -17%; HADH2 inh: 6%; HSD17B inh: -10%; ERK AVP block: -29%; PK Bst: 8.1*

Results for COc1cc(C(=O)NCc2ccc3c(c2)OCO3)ccc1OCc1c(C)noc1C ?
FLuc inh: 0%; ALOX15 inhib: 13µM*; HADH2 inh: 18%; HSD17B inh: 2%; ERK AVP block: -16%; PK Bst: >57

How did CCOc1ccc(NS(=O)(=O)c2ccc(C)c(C(=O)O)c2)cc1 do in these assays?
ALOX15 inhib: -1%; HADH2 inh: 5%; HSD17B inh: 5%

Results for O=[N+]([O-])c1ccc(Cl)cc1Cl ?
ALOX15 inhib: -1%; HADH2 inh: 5%; HSD17B inh: -3%; ERK AVP block: 36%

What do the screens show for `Cn1cnc2c(sc3nc(N4CCOCC4)c4c(c32)CC(C)(C)OC4)c1=O`?
FLuc inh: 0%; ALOX15 inhib: 4%; HADH2 inh: 23%; HSD17B inh: 25µM*; ERK AVP block: -24%

Results for Cc1cc(N2CCN(c3nc(N4CCOCC4)nc4ccccc34)CC2)c2ccccc2n1 ?
FLuc inh: 0%; ALOX15 inhib: 7%; HADH2 inh: 4%; HSD17B inh: 13µM*; ERK AVP block: 5%; PK Bst: >57

What do the screens show for `Oc1cnn(-c2ccccc2)c1`?
ALOX15 inhib: -4%; HADH2 inh: -5%; HSD17B inh: 6%

How did CCCN(CCC)CCCNC(=O)c1cn(CCOC)c(=O)c2c1c1ccccc1n2C do in these assays?
FLuc inh: 0%; ALOX15 inhib: 8%; HADH2 inh: 37%; HSD17B inh: 4µM*; ERK AVP block: -5%; PK Bst: >57

How did O=C(N/N=C1/C[C@@H](O)[C@@H](O)[C@@H]2[C@H]3C(=O)N(c4ccc(F)cc4F)C(=O)[C@@H]3CC[C@H]12)OCc1ccccc1 do in these assays?
FLuc inh: 1%[11.4 µM]; ALOX15 inhib: 2%[11.4 µM]; HADH2 inh: -15%[11.4 µM]; HSD17B inh: 2%[11.4 µM]; ERK AVP block: -3%[11.5 µM]

Results for CN(C)c1ccc(C=Nc2ccc(N(C)C)cc2)cc1 ?
ALOX15 inhib: inconclusive; HADH2 inh: inconclusive; HSD17B inh: -26%

What do the screens show for `O=C1/C(=C/c2ccccc2)[C@@H](NC2CCCCC2)c2ccccc21`?
FLuc inh: 0%[11.4 µM]; ALOX15 inhib: -18%[11.4 µM]; HADH2 inh: -22%[11.4 µM]; HSD17B inh: -12%[11.4 µM]; ERK AVP block: -27%[11.5 µM]

What do the screens show for `N#Cc1c(-c2ccco2)cc(C2CC2)nc1SCC(=O)c1ccccc1`?
FLuc inh: -4%; ALOX15 inhib: 16µM*; HADH2 inh: -15%; HSD17B inh: 25µM*; ERK AVP block: 8%; PK Bst: >57

What do the screens show for `Cc1cnc(CNc2ncnc3ccc(-c4ccc(N(C)C)cc4)cc23)cn1`?
FLuc inh: -3%[2.29 µM]; ALOX15 inhib: inconclusive; HADH2 inh: inconclusive; HSD17B inh: inconclusive; ERK AVP block: inconclusive

What do the screens show for `CCOC(=O)c1c(-c2ccccc2)csc1NC(=O)c1nn(CC)cc1Br`?
FLuc inh: 1%; ALOX15 inhib: -6%; HADH2 inh: 32µM*; HSD17B inh: 32µM*; ERK AVP block: 17%; PK Bst: >57

Results for CCN1C(=O)c2cccc3c(S(=O)(=O)Nc4ncccc4C)ccc1c23 ?
FLuc inh: -10%; ALOX15 inhib: inconclusive; HADH2 inh: 0%; HSD17B inh: -9%; ERK AVP block: 25µM*; PK Bst: >57

Results for N#Cc1cccc(-c2nc3cnc(N4CCOCC4)nc3n(Cc3ccc(F)cc3)c2=O)c1 ?
FLuc inh: 2%[11.4 µM]; ALOX15 inhib: -3%; HADH2 inh: -2%; HSD17B inh: -1%; ERK AVP block: -17%

Results for S=C([S-])NCCNC(=S)[S-].[Zn+2] ?
ALOX15 inhib: 13µM*; HADH2 inh: 4µM*; HSD17B inh: 5µM*; ERK AVP block: 29%

What do the screens show for `CC1(C)CC(=O)C(C2(O)C(=O)N(Cc3ccccc3)c3ccccc32)CO1` (stereo not given)?
FLuc inh: -3%; ALOX15 inhib: 18%; HADH2 inh: inconclusive; HSD17B inh: 10µM*; ERK AVP block: 22%; PK Bst: >57

How did COC(=O)NC/C=C\c1nc(CCCO)co1 do in these assays?
FLuc inh: -1%[11.4 µM]; ALOX15 inhib: 13%[11.4 µM]; HADH2 inh: -5%[11.4 µM]; HSD17B inh: 1%[11.4 µM]; ERK AVP block: 15%[11.5 µM]

Results for O=c1c2[nH]c3ccc(F)cc3c2ncn1CCN1CCOCC1 ?
FLuc inh: 1%; ALOX15 inhib: 7%; HADH2 inh: -10%; HSD17B inh: inconclusive; ERK AVP block: 0%

What do the screens show for `C(=N\n1cnnc1)/c1cccc2ccccc12`?
FLuc inh: 0%; ALOX15 inhib: 13%; HADH2 inh: inconclusive; HSD17B inh: inconclusive; ERK AVP block: -4%; PK Bst: >57

How did C1CCOC1 do in these assays?
ALOX15 inhib: -1%; HADH2 inh: -1%; HSD17B inh: 1%; ERK AVP block: 9%
